Laboratory results published in PubChem BioAssay AID651871 (Sanford-Burnham Center for Chemical Genomics, 2012).
Values joined by “and” are separate entries in the source; they are usually repeats but may differ in a detail not shown here. Identical values can stand only once.

System: H9c2
Test: cardiomyocyte survival under oxidative or metabolic stress – cell-based, panel, H9c2 and HL-1, ATP luminescence, set 2, SAR follow-up (AID 651871);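 further: cells exposed to stressor for 2 h before ATP readout; reference of the scale not given here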
Details: H9c2/HL-1 cardiomyocytes, 2-deoxyglucose stress, with 2-deoxyglucose; run 7, at 79 µM (top of the series)

Row | SMILES | activity (protection/inhibition)
1 | CCOC(=O)c1cccc(NC(=O)CNC(=O)c2cc(-c3cc(OC)c(OC)c(OC)c3)nc3ccccc23)c1 | 77%
2 | COc1ccc2nc(-c3cc(OC)c(OC)c(OC)c3)cc(C(=O)NCC(=O)Nc3ccc(C(C)=O)cc3)c2c1 | 66.5%
3 | COc1ccc2c(c1OC)C(=O)N1c3ccccc3C(=O)N(Cc3cccc(Cl)c3Cl)C21 (stereo not drawn) | 73.7% and 71.7% and -5.58%
